These results are taken from PubChem BioAssay (NCI).

Structures are written as SMILES. The panel holds about 83,000 compounds, 20% with a hit somewhere; the sample as a whole holds those more often.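 In brief: 96-well plates, 48 h treatment, single concentration, percent growth endpoint.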 Values without a mark were called inactive. Activity calls are given as the source filed them. How the source made its calls: active means growth percent below 10; inactive means the rest.

Experiment in all cases: NCI-60 one-dose screen, 48 h (100 = growth as untreated, 0 = no growth, -100 = all killed)
Assay [1] has as its system NCI-H23 lung. The conditions noted are these: 10 µM unless noted.
Assay [2] concerns NCI-H226 lung. Conditions: 10 µM unless noted.
The subject of assay [3] is NCI-H322M lung. The conditions noted are these: 10 µM unless noted.
Assay [4] has as its system HOP-62 NSCLC. Conditions: 10 µM unless noted.
Assay [5] relates to NCI-H460 lung. The conditions noted are these: 10 µM unless noted.
The subject of assay [6] is HOP-92 NSCLC. The conditions noted are these: 10 µM.
Assay [7] has as its system A549/ATCC NSCLC. Conditions: 10 µM unless noted.
Assay [8] relates to 786-0 renal. Conditions: 10 µM unless noted.
Assay [9] deals with COLO 205 colon. The conditions noted are these: 10 µM unless noted.
For assay [10], the system named is DU-145 prostate. The conditions noted are these: 10 µM unless noted.
Assay [11] concerns K-562 leukemia. Conditions: 10 µM unless noted.
In assay [12] the test system is MALME-3M melanoma. The conditions noted are these: 10 µM unless noted.
Assay [13] relates to MDA-MB-231 breast. Conditions: 10 µM unless noted.
Assay [14] relates to RXF 393 renal. The conditions noted are these: 10 µM unless noted.
In assay [15] the test system is SF-268 CNS. Conditions: 10 µM unless noted.
For assay [16], the system named is SF-295 CNS. The conditions noted are these: 10 µM unless noted.
The test system of assay [17] is SF-539 CNS. Conditions: 10 µM unless noted.
Assay [18] concerns UACC-257 melanoma. Conditions: 10 µM unless noted.
In assay [19] the test system is M14 melanoma. Conditions: 10 µM unless noted.
For assay [20], the system named is NCI-H522 lung. The conditions noted are these: 10 µM unless noted.

On to `C=C(C)[C@@H]1CC[C@]2(COP(=O)(OCC)OCC)CC[C@]3(C)[C@H](CC[C@@H]4[C@@]5(C)CCCNC(C)(C)[C@@H]5CC[C@]43C)[C@@H]12`, for which the growth in assay [1] is 37.1%; in [2] it was 53.8%; in [3] it was 84.7%; in assay [4], 62.9%; in [5] it was -32.8% (active); in assay [6] it was 41%. In addition, the growth in assay [7] was 36.3%; in assay [8], 35.7%; in [9], -15.4% (active); in assay [10] it was 31.8%; in assay [11], -10.7% (active); in [12] it was -51.8% (active). Further, the growth in [13] was 52%; in [14], -8.28% (active); in [15], 50.1%; in assay [16] it was 19.8%; in assay [17], 57.7%; in assay [18], 29.1%. Moreover, in [19], the growth was -46.4% (active).

Consider `CC(C)(O)c1cncc(-c2ccc3ncnc(NCc4ccccc4)c3c2)c1`, for which the growth in [1] is 71.1%; in [2] it was 74.8%; in assay [3], 102%; in assay [4], 66%; in assay [5], 97.6%; in assay [6] it was 72.3%. Further, the growth in [7] is 85%; in assay [8], 76.3%; in assay [9], 113%; in [10] it was 62.7%; in assay [11], 103%; in assay [12], 101%. In addition, the growth is 72.9% in assay [13]; -7.38% (active) in assay [14]; 65% in [15]; 85% in assay [16]; 85.3% in [17]; 95.5% in assay [18]. Besides, the growth in [19] is 105%.

On to `COc1cc(-c2nn(C(C)(C)C)cc2-c2ccnc(NCCCNS(=O)(=O)c3ccc(Cl)cc3)n2)ccc1Cl`, for which the growth is 73% in assay [1]; 53.8% in assay [2]; 78.2% in assay [3]; 61.7% in assay [4]; 55.1% in assay [5]; 48.6% in assay [6]. Moreover, the growth was 36.3% in assay [7]; 69% in assay [8]; 81.5% in assay [9]; 60.5% in assay [10]; 33.5% in [11]; 87.9% in [12]. Further, the growth was 55.5% in assay [13]; 4.9% (active) in assay [14]; 44.1% in assay [15]; 59.6% in assay [16]; 84.4% in assay [17]; 82.1% in [18]. In addition, the growth in [19] was 76.8%.

Turning to `CCC(NC(c1cc2cccc3ccc4cccc1c4c32)c1nnnn1C(C)(C)C)C1CCCCC1` (stereo not drawn), the growth in assay [1] was 46.6%; in assay [2], 75%; in assay [3] it was 79.3%; in [4], 69.7%; in assay [5], 31.2%; in assay [20] it was 60.1%. In addition, the growth in [7] was 69.7%; in [8], 67.3%; in assay [9], 78.6%; in [10], 69.7%; in [11], 35.2%; in assay [12], 83.5%. Further, the growth is 55.9% in [13]; 69.8% in assay [14]; 74.6% in [15]; 63.5% in assay [16]; 63.2% in assay [17]; 38.6% in assay [18].

Turning to `CC(C)(C)n1nnnc1C(Nc1cccc2c1OCO2)c1cc2cccc3ccc4cccc1c4c32` (stereo not drawn), the growth is 87.4% in assay [1]; 82.2% in assay [2]; 96% in [3]; 98.8% in assay [4]; 88.8% in assay [5]; 78.8% in assay [20]. In addition, the growth in assay [7] is 81.3%; in [8], 93.2%; in assay [9] it was 103%; in assay [10], 97.5%; in [11], 75%; in assay [12], 93.2%. Besides, the growth is 80.5% in assay [13]; 40.6% in assay [14]; 78.7% in [15]; 81.9% in assay [16]; 93% in [17]; 100% in [18].
